MRP reversal: compounds reversing MRP-mediated drug resistance. AID 602. differential viability (reversal), % at 10 µM. actives 0.04% (n = 85,000). H69AR cells + 2 uM doxorubicin, CellTiter-Glo, 72 h;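 active = viability drop by adding the cancer drug above about 55%, with treated viability meeting a 40% cutoff, limit read from the data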;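 note: viability without doxorubicin minus viability with 2 µM doxorubicin for each compound; larger differential means the compound sensitizes cells more to doxorubicin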
ERa SRC1 pot: ER-alpha (human) coactivator binding potentiation; TR-FRET ERalpha-LBD/SRC-Cy5 coactivator binding, 2 h; 100 = basal binding, no effect; coactivator binding (% of control), % at 25.6 µM; actives 1.3% (n = 86,000); AID 639; in the data active = activity above about 200%;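 note: binding measured in presence of low estradiol as agonist stimulus; 0% = peptide alone without receptor and 100% = receptor with peptide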
ERa coact inh: blocks coactivator binding to human estrogen receptor alpha. TR-FRET ER-alpha LBD / SRC-1 peptide, estradiol-bound. AID 629. inhibition, % at 25.6 µM. actives 1.7% (n = 86,000); in the data active = inhibition above about 50%;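 note: 0% = receptor plus peptide control and 100% = peptide only without receptor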
ERb coact inh: blocks coactivator binding to human estrogen receptor beta | TR-FRET ER-beta LBD / SRC1-Cy5 peptide binding; receptor agonist-loaded with 1 µM estradiol | inhibition, % at 25.6 µM | actives 1.3% (n = 86,000) | AID 633;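 active = compounds whose percent inhibition of the receptor-coactivator binding signal exceeds about 50% in the single-dose screen, limit read from the data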;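 note: 0% = receptor plus peptide wells without compound and 100% = peptide-only wells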
Target sequence (Q92731 whole entry, looked up, the tested form may be a part): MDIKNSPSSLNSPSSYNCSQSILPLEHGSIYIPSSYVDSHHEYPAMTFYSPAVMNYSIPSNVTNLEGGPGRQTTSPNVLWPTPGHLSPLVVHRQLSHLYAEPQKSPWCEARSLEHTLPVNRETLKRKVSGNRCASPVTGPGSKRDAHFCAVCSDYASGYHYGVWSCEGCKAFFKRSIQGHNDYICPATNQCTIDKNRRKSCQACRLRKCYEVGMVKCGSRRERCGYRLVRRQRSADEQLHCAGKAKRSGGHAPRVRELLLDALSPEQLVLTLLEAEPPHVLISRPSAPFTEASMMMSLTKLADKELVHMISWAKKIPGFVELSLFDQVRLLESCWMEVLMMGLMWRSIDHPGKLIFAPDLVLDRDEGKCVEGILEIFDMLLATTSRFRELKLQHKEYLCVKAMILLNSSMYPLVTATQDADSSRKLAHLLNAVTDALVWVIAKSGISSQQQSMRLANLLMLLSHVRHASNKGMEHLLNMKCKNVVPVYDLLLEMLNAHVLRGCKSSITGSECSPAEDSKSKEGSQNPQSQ
MRP-1 activ: MRP-1 activation. viability increase, % at 10 µM. H69AR cells + doxorubicin, viability rescue, CellTiter-Glo. AID 799. actives 0.61% (n = 140,000);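 active = viability gain under doxorubicin at or above a set limit, the compound median plus 3 SD, cut at about 4.7% in these data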;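 note: MRP-1 overexpressing cells given doxorubicin 25 µM after compound pretreatment; 18-22 h compound pretreatment then 72 h with doxorubicin before readout; 0% = doxorubicin-only wells and 100% = vehicle-treated cells without doxorubicin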
* hit, by the source's call; [ ] = remark or other dose. The list is not random: actives were taken first. Their share in the collection is about 2.7%.

CC(Oc1ccc(Cl)cc1Cl)C(=O)Nc1ccc2oc(-c3ccncc3)nc2c1 (centres undefined) was read as MRP reversal 0, ERa SRC1 pot 327*, ERa coact inh 26, ERb coact inh 41 and MRP-1 activ 2.
`C/C(=N\NC(=O)C(N)=O)c1ccc(Br)cc1` gave MRP-1 activ -3.
`Cn1c(=O)c2c(nc(NCCc3ccccc3)n2CC(=O)NCCc2ccccc2)n(C)c1=O` gave MRP reversal -28, ERa SRC1 pot 229*[fluorescence artefact?], ERa coact inh 17, ERb coact inh 34 and MRP-1 activ 0.
`CCN(CC)CCN(Cc1cc2cc(C)ccc2[nH]c1=O)C(=S)NCc1ccco1` gave MRP-1 activ -4.
Screening COc1ccc(CCNC(=O)Cc2ccc(OCc3ccccc3)c(OC)c2[N+](=O)[O-])cc1OCc1ccccc1 returned MRP-1 activ -2.
For N#Cc1c(OCC(=O)c2ccccc2)nc2c(c1-c1ccco1)CCc1ccccc1-2 the results were MRP reversal -14, ERa SRC1 pot 230*, ERa coact inh 15, ERb coact inh 13 and MRP-1 activ -4.
Cn1c[n+](C)cc1-c1ccc(/C(N)=N/O)cc1 was read as MRP-1 activ -1.
For O=C1C(O)CC2c3ccccc3CC3(CCCC3)N12 (centres undefined) the results were MRP reversal -4, ERa SRC1 pot 235*, ERa coact inh -8, ERb coact inh -7 and MRP-1 activ -1.
Screening O=S(=O)(/N=C(/Sc1ccccc1)c1ccccc1)c1ccccc1 returned MRP reversal -11, ERa SRC1 pot 64, ERa coact inh 77*, ERb coact inh 54*[fluorescence artefact?] and MRP-1 activ -2.
O=C(O)CNC(=O)c1ccc(S(=O)(=O)N2CCOCC2)cc1 was read as MRP reversal -4, ERa SRC1 pot 109, ERa coact inh 7, ERb coact inh -12 and MRP-1 activ 0.
`CC(=NC(C)C)C1=C(O)CCC1=O` gave MRP reversal 5, ERa SRC1 pot 113, ERa coact inh -6, ERb coact inh -3 and MRP-1 activ 0.
Screening O=C(Cc1ccccc1)Nc1ccc2oc(-c3ccncc3)nc2c1 returned MRP reversal 9, ERa SRC1 pot 299*[fluorescence artefact?], ERa coact inh 51*[fluorescence artefact?], ERb coact inh 47 and MRP-1 activ 0.
Screening O=C(CN1C(=O)/C(=C/c2ccccc2)SC1=S)Nc1ncc(Cc2ccccc2)s1 returned MRP-1 activ 5.3*.
For Cc1ccc(NC(=O)COc2ccc(S(=O)(=O)N3CCOCC3)cc2)cc1 the results were MRP reversal -9, ERa SRC1 pot 116, ERa coact inh -6, ERb coact inh -10 and MRP-1 activ -3.
Screening O=C(O)CSc1nnnn1-c1ccc2c(c1)OCCO2 returned MRP-1 activ -2.
Cc1ccc(C)n1-c1ccc(C(=O)O)cc1 was read as MRP reversal -3, ERa SRC1 pot 19, ERa coact inh 54*[fluorescence artefact?], ERb coact inh 46 and MRP-1 activ 0.
For Cc1ccc(CSCc2nnc(SCC(=O)N3CCN(c4ccccc4)CC3)n2C)cc1 the results were MRP-1 activ 5.0*.
Screening Cc1ccc2oc(=O)c3cnn(CC(=O)N4CCCc5ccccc54)c3c2c1 returned MRP reversal -2, ERa SRC1 pot 265*[fluorescence artefact?], ERa coact inh -8, ERb coact inh -8 and MRP-1 activ 0.
For Cc1c(/C=N/NC(=O)C(NC(=O)c2ccc3c(c2)OCO3)C(C)C)c2ccccc2n1C (centres undefined) the results were MRP-1 activ -2.
`CCn1c(=NC(=O)c2ccc(S(=O)(=O)N3CCOCC3)cc2)sc2cccc(OC)c21` gave ERa SRC1 pot 261*[fluorescence artefact?], ERa coact inh 30, ERb coact inh 40 and MRP-1 activ -3.
`Cc1[nH]n(-c2ccccc2)c(=O)c1/C=N/n1c(C)nc2ccccc2c1=O` gave MRP reversal -6, ERa SRC1 pot 101, ERa coact inh -6, ERb coact inh -8 and MRP-1 activ -3.
O=C(Cn1ncc2c1-c1ccccc1OC2)Nc1ccc(S(=O)(=O)N2CCCCC2)cc1 was read as MRP reversal -11, ERa SRC1 pot 102, ERa coact inh 2, ERb coact inh -1 and MRP-1 activ -2.
Screening CC(C)C(NC(=O)c1ccc(F)cc1)C(=O)OCC(=O)N1CC(=O)Nc2ccccc21 (centres undefined) returned MRP-1 activ -2.
Screening COc1ccc(CCNC(=O)Cc2ccc3c(c2)OCO3)cc1OC returned MRP-1 activ 1.
For CCCCCCc1ccc(OCC(=O)OC)cc1OCC(=O)OC the results were MRP reversal 10, ERa SRC1 pot 79, ERa coact inh -4, ERb coact inh -1 and MRP-1 activ 0.
For CCN(CC)c1cccc(OC2=NS(=O)(=O)c3ccccc32)c1 the results were MRP reversal -16, ERa SRC1 pot 18, ERa coact inh 83*[fluorescence artefact?], ERb coact inh 25 and MRP-1 activ -1.
Screening COc1ccc(NC(=O)c2cnc3sccn3c2=O)cc1OC returned MRP reversal -6, ERa SRC1 pot 72, ERa coact inh 4 and ERb coact inh 40.
COc1ccc(C)cc1NC(=O)Nc1ccc(Br)cn1 was read as MRP reversal 2, ERa SRC1 pot 243*, ERa coact inh 10, ERb coact inh 34 and MRP-1 activ -1.
Screening CCN(CC)c1ccc2cc(C(=O)Nc3cccnc3N3CCOCC3)c(=O)oc2c1 returned MRP reversal -22, ERa SRC1 pot 116, ERa coact inh -10 and ERb coact inh -6.
For CC/C(=N\NC(=O)C(N)=O)c1ccccc1O the results were MRP-1 activ 5.1*.
Screening CCCCOc1ccc(C(=O)Oc2ccc(C)nc2)cc1 returned MRP reversal 6, ERa SRC1 pot 112, ERa coact inh 2, ERb coact inh -3 and MRP-1 activ 5.5*.
`CC(=O)Nc1ccc(Oc2ccc3nc(C)[nH]c3c2)cc1` gave MRP reversal 19, ERa SRC1 pot 101, ERa coact inh 2, ERb coact inh 15 and MRP-1 activ 0.
CCC(Oc1ccccc1)C(=O)Nc1ccsc1C(=O)OC (centres undefined) was read as MRP-1 activ -2.
For Cc1cc(NC(=O)CSc2nc(C(C)C)nc3sc4c(c23)CCCC4)no1 the results were MRP reversal -21, ERa SRC1 pot 206*[fluorescence artefact?], ERa coact inh 0, ERb coact inh 18 and MRP-1 activ -1.
Screening CCOC(=O)c1sc2nc(CSc3nc4ccccc4n3CC)[nH]c(=O)c2c1C returned MRP reversal -19, ERa SRC1 pot 75, ERa coact inh 54*[fluorescence artefact?], ERb coact inh 38 and MRP-1 activ 1.
COCCN1C(=O)C(=O)/C(=C(/O)c2ccc(OCC(C)C)cc2)C1c1cccnc1 (centres undefined) was read as MRP reversal 14, ERa SRC1 pot 118, ERa coact inh -6 and ERb coact inh 6.
O=C(CCNC(=O)Cn1ccc2ccccc2c1=O)NCCc1ccccc1Cl was read as MRP-1 activ 5.1*.

Source: PubChem (several laboratories)
